The values below come from PubChem BioAssay (NCATS).

Assay [1] can be described thus: P-glycoprotein substrates identified in KB-8-5-11 adenocarcinoma cell line, qHTS therapeutic library screen (AID 1346987). Further: nearly all actives have a fitted effect of over 65% in size. Further: potency means the concentration at half of the fitted maximal effect. In short, it runs like this:
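KB-8-5-11: colchicine-selected sub-line of KB-3-1 over-expressing P-gp; assay medium lacked colchicine. 72 h drug exposure at 37 degree C, CellTiter-Glo.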
In general terms: qHTS replaces the single test concentration by a dilution series.

The target of assay [2] is Cytochrome P450 2D6 (Homo sapiens) (UniProt P10635). The assay is described as follows: Cytochrome P450 family 2 subfamily D member 6 (CYP2D6) small molecule antagonists: luciferase biochemical (cell-free) qHTS assay (AID 1645840; active means well fitted curve in the direction sought with a large enough effect in the repeat runs; an effect the other way counts as inactive or inconclusive; further: nearly all actives have a fitted effect of over 55% in size; further: potency means the concentration at half of the fitted maximal effect). In short, it runs like this: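 P450-Glo luminescent screen: recombinant CYP2D6 enzyme–proluciferin substrate mix preincubated with compound 10 min at room temperature, then NADPH regeneration added for 1 h at room temperature. Detection reagent added for 20 min; luciferin light read as relative luminescence units.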
Cytochrome P450 2D6 (Homo sapiens), sequence (P10635 whole entry, looked up): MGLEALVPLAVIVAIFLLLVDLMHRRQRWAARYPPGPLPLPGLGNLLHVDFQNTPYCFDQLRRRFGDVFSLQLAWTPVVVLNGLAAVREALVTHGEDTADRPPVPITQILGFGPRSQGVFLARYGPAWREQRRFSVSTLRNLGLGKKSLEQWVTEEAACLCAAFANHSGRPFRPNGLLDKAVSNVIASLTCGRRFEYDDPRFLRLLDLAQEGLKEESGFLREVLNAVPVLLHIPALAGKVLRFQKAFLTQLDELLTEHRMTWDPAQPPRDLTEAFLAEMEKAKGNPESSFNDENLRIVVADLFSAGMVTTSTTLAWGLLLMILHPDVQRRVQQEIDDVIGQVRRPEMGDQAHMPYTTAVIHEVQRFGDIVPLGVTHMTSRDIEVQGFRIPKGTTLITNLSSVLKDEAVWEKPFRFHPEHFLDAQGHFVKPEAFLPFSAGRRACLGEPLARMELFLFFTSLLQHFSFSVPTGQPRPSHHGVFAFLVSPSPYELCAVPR

Assay [3] deals with Cytochrome P450 2C9 (Homo sapiens) (UniProt P11712). Put plainly: Cytochrome P450 family 2 subfamily C member 9 (CYP2C9) small molecule antagonists: luciferase biochemical (cell-free) qHTS assay (AID 1645842; active means well fitted curve in the direction sought with a large enough effect in the repeat runs; an effect the other way counts as inactive or inconclusive; further: nearly all actives have a fitted effect of over 55% in size; further: potency means the concentration at half of the fitted maximal effect). The essentials:
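Luminescence, after 20 min with luciferin detection reagent, reflected CYP2C9 turnover during a 1 h NADPH-driven reaction at 37C. Enzyme-substrate mix contained 0.4% bovine serum albumin and was preincubated with compound 10 min at room temperature.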

Another assay has as its system CRL-7250. Put plainly: Cytotoxic Profiling of Annotated Libraries Using Quantitative High-Throughput Screening (AID 1296008). Further: nearly all actives have a fitted effect of over 60% in size. Further: potency means the concentration at half of the fitted maximal effect. On max response: on the % scale 0 is the no-effect control and ±100 the full control effect. Particulars: Five cell lines viability, CellTiter-Glo ATP luminescence, 48-72 h; max response: stronger effect = lower value. In short, it runs like this: (§1)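 Cells exposed to compounds for 48 or 72 hr at 37 degrees Celsius. Viability read as ATP-coupled luminescence with CellTiter-Glo after 10 min at room temperature.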
For orientation: ATP-based viability assays read luminescence as a measure of living cells.

For another assay, the system named is HACAT. The assay is described as follows: qHTS assay to identify novel small-molecules to repurpose for Merkel cell carcinoma treatment (AID 1296009). Further: nearly all actives have a fitted effect of over 60% in size. Particulars: MCC and control cell lines, CellTiter-Glo viability, 72 h; at 44.8 µM (top of the series) unless noted. The essentials:
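Cells were incubated with compound for 72 hr at 37 degree celsius before CellTiter-Glo addition. Luminescence was normalized with no-cell wells as full cytotoxicity and DMSO as baseline.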

Another assay has as its system HeLa. The assay is described as follows: Primary qHTS to identify gynecologic anti-cancer compounds using libraries of approved drugs and bioactive compounds (AID 1345084). Further: nearly all actives have a fitted effect of over 55% in size. Further: potency means the concentration at half of the fitted maximal effect. The following applies: Gynecologic cancer cell panel viability, ATPlite luminescence, 48 h; series mostly up to 57.5 µM. The essentials:
(§2)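 Cells, 1,000 per well, plated 16 h, then exposed 48 h at 37 C to compounds. Viability by ATPlite luminescence after 15 min at room temperature.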

A further assay concerns SKOV3. Described as above. The following applies: Gynecologic cancer cell panel viability, ATPlite luminescence, 48 h; series mostly up to 57.5 µM. The essentials:
as §2

The subject of assay [4] is Zika virus NS2B-NS3 protease (unlinked complex). The assay is described as follows: Primary screen GU Rhodamine qHTS for Zika virus inhibitors: Unlinked NS2B-NS3 protease assay (AID 1347159). Further: on the % scale 0 is the no-effect control and ±100 the full control effect; nearly all actives have a fitted effect of over 60% in size. The essentials:
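Noncovalent NS2B hydrophilic domain/NS3 protease complex (25 nM final) in 10 mM Tris-HCl pH 8.0, 0.01% Tween 20, preincubated 15 min with compounds (up to 114 microM), then 1.5 microM Rhodamine110 substrate. Fluorescence change over 15 min fitted to 4-parameter Hill.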

For a further assay, the system named is KB-3-1. Put plainly: Cytotoxic Profiling of Annotated Libraries Using Quantitative High-Throughput Screening (AID 1296008). Further: nearly all actives have a fitted effect of over 60% in size. Further: potency means the concentration at half of the fitted maximal effect. On max response: on the % scale 0 is the no-effect control and ±100 the full control effect. Particulars: Five cell lines viability, CellTiter-Glo ATP luminescence, 48-72 h; max response: stronger effect = lower value. The essentials:
as §1

Assay [5] is described as follows: P-glycoprotein substrates identified in KB-3-1 adenocarcinoma cell line, qHTS therapeutic library screen (AID 1346986). Further: nearly all actives have a fitted effect of over 60% in size. In short, it runs like this:
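Compounds were tested in dose-response against KB-3-1 and KB-8-5-11 cells at 37 degree C for 72 h, and viability was measured by luminescence. AC50 values came from curve fitting with class-based activity calls.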

Assay [6] can be described thus: Primary qHTS for inhibitors of nuclear receptor binding SET domain protein 2 (NSD2) in an isogenic RCH-ACV NSD2 p.E1099K mutant (9B) (AID 1645876). Further: nearly all actives have a fitted effect of over 70% in size. Further: potency means the concentration at half of the fitted maximal effect.
The nature of assay [7]: Primary qHTS for inhibitors of nuclear receptor binding SET domain protein 2 (NSD2) in an RCH-ACV wild type WT cells (2C) (AID 1645877). Further: nearly all actives have a fitted effect of over 70% in size. Further: potency means the concentration at half of the fitted maximal effect.

Records with an inconclusive call do not appear. Values without a mark were called inactive. The source made the active and inactive calls. Unless noted, the call rests on the fitted dose curve; in most records, active means well fitted curve in the direction sought with a large enough effect; inconclusive means small, poorly fitted or top-dose-only effect, or another doubt; inactive means no such curve, though single readings can be large; an effect the other way counts as inactive or inconclusive. *1 amine or outer side, *2 acyl side, *3 side chain or, on linkers, in order; H or OH if unused. Where a SMILES comes first, the peptide text is derived from it. [ ]: non-standard residue; d: D form. X5 = CC(CC(O[*:1])C(=O)[*:2])C(=O)O; NMeV = CN[CH](C(=O)O)C(C)C; NMeA = CN[CH](C)C(=O)O; βAla = NCCC(=O)O

Cytochrome P450 2C9 (Homo sapiens), sequence (P11712 whole entry, looked up): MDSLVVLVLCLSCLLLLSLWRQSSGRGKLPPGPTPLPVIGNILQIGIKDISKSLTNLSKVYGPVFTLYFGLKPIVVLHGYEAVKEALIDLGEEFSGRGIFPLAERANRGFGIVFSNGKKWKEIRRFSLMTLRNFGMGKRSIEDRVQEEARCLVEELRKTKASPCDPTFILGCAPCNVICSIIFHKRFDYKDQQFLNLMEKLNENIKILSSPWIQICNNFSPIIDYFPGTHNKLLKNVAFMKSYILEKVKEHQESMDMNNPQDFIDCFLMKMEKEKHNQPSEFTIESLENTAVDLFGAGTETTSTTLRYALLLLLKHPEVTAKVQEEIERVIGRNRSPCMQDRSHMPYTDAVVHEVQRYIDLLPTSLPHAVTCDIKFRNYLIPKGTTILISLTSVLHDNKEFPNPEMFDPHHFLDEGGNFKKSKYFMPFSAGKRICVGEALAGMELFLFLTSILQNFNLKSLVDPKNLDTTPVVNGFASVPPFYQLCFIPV

With `NCCCCCNC1(c2ccccc2)CCCCC1`, the Potency entry (in [1]; in assay [3]; with HeLa; in the assay with SKOV3) was “inactive” throughout. Also, the Potency in [2] was 2.13 µM (active). Besides, the max response in the assay with CRL-7250 is -4.91%. In addition, the compound was classed as inactive in the assay with HACAT.
On to `CCC(C)C1NC(=O)C(C(C)=O)=C1O` (centres undefined), for which the Potency entry (in assay [4]; in the assay on HeLa; in the assay on SKOV3) was “inactive” each time. In addition, the max response in the assay on CRL-7250 was -9.18%; in the assay on KB-3-1, -22.8%. In addition, in the assay with HACAT, the outcome is “inactive [at 92 µM]”.
Take `c1ccc(C2(c3ccccc3)OC[C@@H]([C@H]3CCCCN3)O2)cc1`: the Potency result (in [4]; in the assay on HeLa; in the assay with SKOV3) was “inactive” throughout. Also, the Potency in assay [2] is 0.849 µM (active). Besides, the results for the max response with CRL-7250 and in the assay on KB-3-1 were -2.49% and -9.58%, respectively.
Turning to `CC(O)(c1ccccc1)C(Cc1ccc(Cl)cc1)n1cncn1` (centres undefined), the Potency entry (in assay [1]; in assay [4]; in the assay on HeLa; in the assay on SKOV3) was “inactive” throughout. In addition, in assay [3], the Potency was 0.952 µM (active). In addition, the max response was 0.336% with CRL-7250 and -4.41% in the assay on KB-3-1. Further, in the assay on HACAT, the call was inactive.
With `O=S(=O)(c1ccccc1F)N1CCOc2c(N3CCNCC3)cccc21`, the Potency entry (in assay [5]; in assay [1]; in [4]; in assay [2]; in the assay on SKOV3) was “inactive” each time. Moreover, the Potency in assay [3] was 9.52 µM (active). In addition, the max response in the assay on CRL-7250 was 2.13%. For the same compound, the call in the assay with KB-3-1 and in the assay with HACAT was inactive.
With `C=C1CC[C@H]2[C@@H](/C=C(\C)C(=O)[C@@]3(OC(C)=O)C[C@H](C)[C@H](OC(=O)c4ccccc4)[C@@H]3[C@H]1OC(C)=O)C2(C)C`, the Potency entry (in assay [1]; in assay [4]; in the assay with HeLa; in the assay on SKOV3) was “inactive” each time. The max response was 1.55% in the assay with CRL-7250 and 4.96% in the assay on KB-3-1.
With `C#CC1(O)CCC2C3CCC4=CC(=O)CCC4=C3C=CC21C` (centres undefined), the Potency was 2.91 µM (active) in assay [1], 6.51 µM (active) with KB-3-1 and 1.12 µM (active) with HeLa. Moreover, the max response in the assay with CRL-7250 is -2.47%. Besides, the result in the assay on HACAT was inactive. In the assay on SKOV3, the Potency entry is “inactive”.
Turning to `C[C@]12CC[C@@H](O)C[C@@H]1CC[C@@H]1[C@@H]2CC[C@]2(C)C(=O)[C@@H](Br)C[C@@H]12`, the Potency entry (in assay [4]; in the assay on HeLa; in the assay with SKOV3) was “inactive” in each case. Besides, the Potency in [6] is 6.49 µM (active); in [7] it was 10.3 µM (active). Moreover, the max response was -20.8% in the assay on CRL-7250 and 9.47% with KB-3-1. In addition, the compound was classed as inactive in the assay with HACAT.
For the compound `CCC(C)C1NC(=O)C2CCCN2C(=O)C(CC(C)C(=O)O)OC(=O)CCNC(=O)C(C)N(C)C(=O)C(C(C)C)N(C)C1=O` (centres undefined) (cyclo([X5]PI[NMeV][NMeA][βAla]); configuration not given here), the Potency entry (in assay [5]; in assay [4]; in assay [6]; in assay [7]; in the assay with HeLa; in the assay with SKOV3) was “inactive” each time. Besides, the max response in the assay with CRL-7250 was -24.2%. Further, the call with KB-3-1 was inactive.
